mHTT-CaM PPI inh = mHTT-calmodulin interaction abrogation. P42858. inhibition, % at 15 µM. 3.6% of 190,000 active. AlphaScreen His-mHTT/GST-CaM binding, luminescence. AID 1671202
Target sequence (P42858 whole entry, looked up, change not shown): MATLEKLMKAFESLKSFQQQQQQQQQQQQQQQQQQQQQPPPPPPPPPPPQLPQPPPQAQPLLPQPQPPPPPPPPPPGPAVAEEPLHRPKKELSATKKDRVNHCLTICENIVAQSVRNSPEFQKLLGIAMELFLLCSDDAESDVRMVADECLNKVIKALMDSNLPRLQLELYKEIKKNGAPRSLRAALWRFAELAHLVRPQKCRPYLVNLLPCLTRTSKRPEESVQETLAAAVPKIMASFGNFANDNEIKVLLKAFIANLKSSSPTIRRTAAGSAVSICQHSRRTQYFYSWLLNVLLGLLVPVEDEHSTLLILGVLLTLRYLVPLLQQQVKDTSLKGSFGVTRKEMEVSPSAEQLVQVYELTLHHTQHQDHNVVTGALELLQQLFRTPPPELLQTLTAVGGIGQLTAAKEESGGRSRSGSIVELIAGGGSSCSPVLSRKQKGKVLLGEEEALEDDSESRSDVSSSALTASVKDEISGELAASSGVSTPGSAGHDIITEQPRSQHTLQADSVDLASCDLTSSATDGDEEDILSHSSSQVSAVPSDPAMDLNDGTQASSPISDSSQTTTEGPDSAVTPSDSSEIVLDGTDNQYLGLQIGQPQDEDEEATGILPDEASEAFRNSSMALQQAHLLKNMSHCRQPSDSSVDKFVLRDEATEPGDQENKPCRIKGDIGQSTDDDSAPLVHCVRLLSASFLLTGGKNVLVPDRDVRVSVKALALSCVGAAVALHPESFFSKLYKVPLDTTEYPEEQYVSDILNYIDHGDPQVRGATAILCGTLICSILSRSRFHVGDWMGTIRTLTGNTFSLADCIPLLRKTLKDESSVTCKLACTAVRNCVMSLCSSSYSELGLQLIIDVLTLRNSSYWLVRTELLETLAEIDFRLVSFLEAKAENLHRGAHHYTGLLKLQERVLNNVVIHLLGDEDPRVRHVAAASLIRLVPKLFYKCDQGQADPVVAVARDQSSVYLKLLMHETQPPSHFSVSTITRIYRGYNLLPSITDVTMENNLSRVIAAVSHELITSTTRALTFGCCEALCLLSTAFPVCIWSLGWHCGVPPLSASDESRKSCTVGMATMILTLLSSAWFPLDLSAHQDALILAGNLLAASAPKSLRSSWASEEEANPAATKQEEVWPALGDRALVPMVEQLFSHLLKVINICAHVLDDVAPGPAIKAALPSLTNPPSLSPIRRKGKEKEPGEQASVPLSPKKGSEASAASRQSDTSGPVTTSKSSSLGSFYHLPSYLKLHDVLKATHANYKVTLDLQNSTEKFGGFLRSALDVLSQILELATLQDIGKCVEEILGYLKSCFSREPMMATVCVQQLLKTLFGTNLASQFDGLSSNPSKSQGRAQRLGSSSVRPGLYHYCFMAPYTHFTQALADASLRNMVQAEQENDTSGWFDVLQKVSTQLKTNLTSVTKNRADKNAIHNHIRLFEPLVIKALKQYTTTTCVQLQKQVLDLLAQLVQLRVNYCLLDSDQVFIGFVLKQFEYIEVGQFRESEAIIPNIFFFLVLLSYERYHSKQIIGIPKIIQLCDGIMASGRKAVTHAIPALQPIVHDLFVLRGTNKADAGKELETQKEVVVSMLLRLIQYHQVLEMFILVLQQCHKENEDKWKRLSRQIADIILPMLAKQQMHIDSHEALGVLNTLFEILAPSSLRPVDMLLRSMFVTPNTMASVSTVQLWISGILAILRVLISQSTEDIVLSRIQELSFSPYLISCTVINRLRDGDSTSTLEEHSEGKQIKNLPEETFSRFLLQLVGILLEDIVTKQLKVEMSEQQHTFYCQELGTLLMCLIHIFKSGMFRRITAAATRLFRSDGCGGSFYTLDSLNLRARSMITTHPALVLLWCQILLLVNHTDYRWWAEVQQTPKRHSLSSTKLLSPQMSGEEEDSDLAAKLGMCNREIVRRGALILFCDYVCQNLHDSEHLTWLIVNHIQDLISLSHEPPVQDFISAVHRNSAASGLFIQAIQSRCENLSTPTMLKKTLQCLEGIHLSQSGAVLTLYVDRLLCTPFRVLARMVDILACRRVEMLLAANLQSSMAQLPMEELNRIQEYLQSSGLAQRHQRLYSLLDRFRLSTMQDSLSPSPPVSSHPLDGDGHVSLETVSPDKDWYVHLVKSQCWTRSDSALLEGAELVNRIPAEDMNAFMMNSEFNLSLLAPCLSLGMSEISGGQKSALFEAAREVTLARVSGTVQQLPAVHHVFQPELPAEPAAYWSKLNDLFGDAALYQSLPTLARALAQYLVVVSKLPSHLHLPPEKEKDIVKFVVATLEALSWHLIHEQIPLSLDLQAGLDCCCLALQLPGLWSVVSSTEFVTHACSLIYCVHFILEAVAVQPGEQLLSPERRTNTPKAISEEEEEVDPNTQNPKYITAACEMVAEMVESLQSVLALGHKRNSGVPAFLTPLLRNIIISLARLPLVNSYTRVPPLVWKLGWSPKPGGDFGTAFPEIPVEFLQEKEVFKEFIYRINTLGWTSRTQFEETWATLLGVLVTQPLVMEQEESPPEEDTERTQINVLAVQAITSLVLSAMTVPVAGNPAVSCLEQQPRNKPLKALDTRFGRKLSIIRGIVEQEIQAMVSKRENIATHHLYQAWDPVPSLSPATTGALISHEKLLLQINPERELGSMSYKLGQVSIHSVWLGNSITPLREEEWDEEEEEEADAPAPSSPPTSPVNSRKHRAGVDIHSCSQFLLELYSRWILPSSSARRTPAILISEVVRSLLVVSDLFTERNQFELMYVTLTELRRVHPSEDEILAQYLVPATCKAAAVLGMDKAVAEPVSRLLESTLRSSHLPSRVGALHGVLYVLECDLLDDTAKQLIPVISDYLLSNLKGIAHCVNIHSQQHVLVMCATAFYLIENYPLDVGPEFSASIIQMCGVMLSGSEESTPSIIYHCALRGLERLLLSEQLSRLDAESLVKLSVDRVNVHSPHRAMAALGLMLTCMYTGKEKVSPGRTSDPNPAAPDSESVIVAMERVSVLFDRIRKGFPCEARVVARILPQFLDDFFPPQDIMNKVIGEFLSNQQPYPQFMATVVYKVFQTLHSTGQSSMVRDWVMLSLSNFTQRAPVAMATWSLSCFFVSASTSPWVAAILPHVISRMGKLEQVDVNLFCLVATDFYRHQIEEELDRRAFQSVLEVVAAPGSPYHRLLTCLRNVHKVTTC
Pf apPOL block = Pf-apPOL DNA polymerase inhibition; inhibition, % at 10 µM; AID 1794808; Recombinant Pf-apPOL, molecular beacon fluorescence, 1.5 h; 0.25% of 210,000 active
Of the large screens only hits and unclear results are named; the others gave an inactive call; ! = a repeat was not active. The list is not random: actives were taken first. Their share in the collection is about 3.5%. Rule as the data show it: active = inhibition above about 50%; inactive = the rest.

Cc1ccnc(NS(=O)(=O)c2ccc(C(C)(C)C)cc2)c1	mHTT-CaM PPI inh 100
CCN(CC)CCC(c1ccc(N(C)C)cc1)c1c(OC)cc(OC)c2c(-c3ccccc3)cc(=O)oc12 (stereo unspecified)	mHTT-CaM PPI inh 100
COc1ccc(OCc2nc(C(=O)N3CCCC3)cs2)cc1	none
NC(=Nc1nc2ccccc2o1)NC(=O)c1ccco1	none
O=C1CCCC(=O)N1c1ccc(N2CCN(c3cccc(C(F)(F)F)c3)CC2)c([N+](=O)[O-])c1	none
CC1CCN(c2nc(-c3ccccc3)c3c(c2C#N)CC(C)(C)OC3)CC1	none
O=C(NCCN1CCOCC1)c1cnn2c(C(F)(F)F)cc(-c3cccs3)nc12	none
Oc1ccc(Cl)cc1C1=NNC(c2ccccc2F)C1 (stereo unspecified)	mHTT-CaM PPI inh 54
CC(=O)N1CCCC(c2ccnc(-c3cccc(C)c3)n2)C1 (stereo unspecified)	none
Cc1ccc2nc(-c3cc(N=Cc4ccc([N+](=O)[O-])cc4)ccc3O)[nH]c2c1	mHTT-CaM PPI inh 55
CCc1c(C)nc2ccc(OC)cc2c1SCC(=O)O	none
COc1ccc(C2CCCN2C(=O)Nc2cccc(Cl)c2)cc1 (stereo unspecified)	none
O=C(c1cccc(Br)c1)N1CCc2nc(-c3ccccc3)ncc2C1	none
Cc1ccc(C)c(N2CCN(Cc3ccc(-c4ccccc4[N+](=O)[O-])o3)CC2)c1	mHTT-CaM PPI inh 69.5
CN(C(=O)NC1(C(F)(F)F)Oc2ccccc2O1)c1ccccc1	none
Cc1ccc(NCc2ccc([N+](=O)[O-])cc2)cc1C	mHTT-CaM PPI inh 60
COc1ccc(C(=O)Oc2ccc3c(=O)c(-c4ccc(OC)c(OC)c4)c(C)oc3c2)cc1OC	none
CCOc1ccccc1/C=C1\C(=O)Nc2ccc(F)cc21	mHTT-CaM PPI inh 96
Cc1cc2[nH]c(C(=O)Nc3c(F)cccc3F)c(CN3CCOCC3)c2s1	mHTT-CaM PPI inh 54
Cc1ccc(N=Cc2cc3c(cc2[N+](=O)[O-])OCO3)cc1I	mHTT-CaM PPI inh 55
O=C1Nc2ccc(Br)cc2C12NN=C(c1ccccc1)S2 (stereo unspecified)	mHTT-CaM PPI inh 100.0
Cc1cc2c(c(=O)o1)C(c1cccs1)C(C#N)=C(N)O2 (stereo unspecified)	none (no result: Pf apPOL block)
Nc1nc(-c2ccc3c(c2)OCO3)cs1	none
Cc1ccc(NC(=O)C2CCCN(c3nccc4sccc34)C2)cc1F (stereo unspecified)	none
CCOc1ccc(N=C2NC(=O)S/C2=C\c2ccc(OC)c(OC)c2)cc1	none
O=C(ON=Cc1ccc2c(c1)OCO2)c1ccco1	none (no result: mHTT-CaM PPI inh)
CC(C)(C)NC(=O)c1nn2c(c1Cl)NC(c1ccccc1)CC2C(F)(F)F (stereo unspecified)	none
CCN(CC)c1cc(C)c2cc(NC(=O)c3ccc(Cl)nc3)ccc2n1	none
O=C(Nc1ccccc1)c1cnc(-c2ccc(F)cc2)nc1-c1ccncc1	none
CC(=O)c1cccc(NC(=O)Cc2c(C)nc(SCc3cccc(Cl)c3)[nH]c2=O)c1	mHTT-CaM PPI inh 51
CN1C(=O)c2cccnc2Sc2cc(NC(=O)c3cccc(Cl)c3)ccc21	none
N=C1S/C(=C\c2ccco2)C(=O)N1c1nonc1N	mHTT-CaM PPI inh 93.0
Nc1cc(C2CCN(C(=O)c3ccccc3Br)CC2)no1	none
COc1cccc(Oc2c(C(F)(F)F)oc3c(CN(C)C)c(O)ccc3c2=O)c1	none
CCCCc1ccc(/C=C(\C#N)C(N)=S)s1	mHTT-CaM PPI inh 63.1 (no result: Pf apPOL block)
O=C(CN1C(=O)/C(=C/c2ccc(C(F)(F)F)cc2)Sc2ccccc21)N1CCCC1	none
CCC(NS(=O)(=O)c1cc(Cl)ccc1OC)C12CC3CC(CC(C3)C1)C2 (stereo unspecified)	none
Cc1cc(C(c2cc(C)c(N)c(C)c2)c2ccco2)cc(C)c1N	none
CCC(C)NC(=O)C1CCN(c2cncnc2N(C)C)CC1 (stereo unspecified)	none
CCn1cc(C(=O)O)c(=O)c2cc(F)c(N(C)CCc3ccc(OC)c(OC)c3)cc21	none
O=C(c1ccc(OCC2CCCN(C(=O)c3ccc(F)cc3)C2)cc1)N1CCCC1 (stereo unspecified)	none
Cc1cc(Cc2cc(C(C)(C)C)c(O)c(C(C)(C)C)c2)c(O)c(C(C)(C)C)c1	none (no result: Pf apPOL block)
Fc1ccc(-c2csc(Nc3ccc(Br)cc3)n2)cc1	mHTT-CaM PPI inh 98.0
Oc1oc(-c2ccccc2F)nc1C=Nc1cccc(Cl)c1	Pf apPOL block 72
O=C(Nc1ccc(F)c(Cl)c1)c1cc2cc3ccc(Cl)cc3nc2o1	none
C(#Cc1ccccc1)CN1CCN(CC#Cc2ccccc2)CC1	none
COc1ccc(CN2CCCC2c2cc(C(C)C)on2)cc1O (stereo unspecified)	none
O=C(Nc1nc2c(s1)CCCC2)C(c1ccccc1)n1cccc1 (stereo unspecified)	mHTT-CaM PPI inh 94.9
CCSc1ccccc1C(=O)Nc1cccc2ccc(OC)nc12	none
O=C(O)CCC(=O)Nc1ccccc1C#Cc1ccc(Br)cc1	none
COc1cccc(/C=C2\N=C(c3ccc(OC)c(Br)c3)OC2=O)c1	none
CCOc1cc(/C=C2\SC(=N)NC2=O)ccc1OC	none
Cc1ccc(Nc2c(C(=O)NCc3ccc(F)cc3)cnc3c2c(C)nn3C)cc1	mHTT-CaM PPI inh 94
CCN1CCn2cc(C(=O)N3CCN(c4cccc(Cl)c4)CC3)nc2C1	mHTT-CaM PPI inh 53
CSCCC(C)(O)CNC(=O)C(C)(C)C (stereo unspecified)	none
Cc1cccc(N2CCN(C(=O)c3cn4c(n3)COCC4)CC2)c1C	none
Cc1cc(=O)n2[nH]cc(C(=O)NCc3ccccc3)c2n1	none
CCN(C)c1ccc(/C=C2/C(=O)N(c3ccc(C)c(C)c3)N=C2C)cc1	mHTT-CaM PPI inh 58.0
COc1cccc(/C=C2/N=C(c3cccc([N+](=O)[O-])c3C)OC2=O)c1OC	none
O=C(CSC1CCCC1)NCCOc1ccc(-c2ccccn2)nn1	mHTT-CaM PPI inh 100.3
CCSc1cnn(C2CCCCC2)c(=O)c1Cl	none
N=C1S/C(=C\c2ccc(-c3ccc4c(c3)COC4=O)o2)C(=O)N1c1nccs1	none
C=CCc1c(C)nc(SCC(=O)Nc2ccc(C)cc2)[nH]c1=O	none
CC(C)OCCCNC(=O)C1CCN(c2nc3cccnc3s2)CC1	none
Cc1ccccc1-n1nc2c(c1NC(=O)c1cccc(C(F)(F)F)c1)CSC2	mHTT-CaM PPI inh 100.0
CCc1ccc(NS(=O)(=O)c2ccc(OC)cc2)cc1	none
CCN(CC)c1ccc(Nc2nc(-c3ccccc3)cs2)cc1	mHTT-CaM PPI inh 80.1
COc1ccc(CN2COc3ccc4c(c3C2)OC(=Cc2ccco2)C4=O)cc1OC	mHTT-CaM PPI inh 53
CCc1cc(C2CCCN2C(=O)c2nn(C)cc2Cl)on1 (stereo unspecified)	none
Cc1ccc(N(C)C(=O)C2CCCN(c3ncnc4c3nc3n4CCCCC3)C2)cc1C (stereo unspecified)	none
O=C(Nc1ccc(Nc2ccc(-n3cccn3)nn2)cc1)c1ncccn1	mHTT-CaM PPI inh 91
Cc1ccc(Cl)cc1N1CCN(c2ncnc3c2nc2n3CCCCC2)CC1	mHTT-CaM PPI inh 99
COc1ccc(-c2nc(NCc3ccccc3)c3ccccc3n2)cc1OC	none
CCOC(=O)CCc1c(C)n[nH]c1C	none
CCOc1ccccc1Oc1coc2cc(OCc3ccc([N+](=O)[O-])cc3)ccc2c1=O	none
